Records with an inconclusive call do not appear. The source made the active and inactive calls. The calls were made as follows, unless noted: active = hit-call score of the fitted dose curve at least 0.9, where 1 is the maximum; inactive = score below 0.9.
Experiments:
[1] = target: Retinoic acid receptor RXR-alpha (Homo sapiens) (UniProt P19793); experiment: ATG_RXRa_TRANS: Attagene TRANS-FACTORIAL HepG2 Assay for human Retinoid X Receptor alpha (RXRa) (AID 2283012; active = hit-call score of the fitted dose curve at least 0.9, where 1 is the maximum)
Sequence of Retinoic acid receptor RXR-alpha (Homo sapiens) (P19793 whole entry, looked up, the tested form may be a part): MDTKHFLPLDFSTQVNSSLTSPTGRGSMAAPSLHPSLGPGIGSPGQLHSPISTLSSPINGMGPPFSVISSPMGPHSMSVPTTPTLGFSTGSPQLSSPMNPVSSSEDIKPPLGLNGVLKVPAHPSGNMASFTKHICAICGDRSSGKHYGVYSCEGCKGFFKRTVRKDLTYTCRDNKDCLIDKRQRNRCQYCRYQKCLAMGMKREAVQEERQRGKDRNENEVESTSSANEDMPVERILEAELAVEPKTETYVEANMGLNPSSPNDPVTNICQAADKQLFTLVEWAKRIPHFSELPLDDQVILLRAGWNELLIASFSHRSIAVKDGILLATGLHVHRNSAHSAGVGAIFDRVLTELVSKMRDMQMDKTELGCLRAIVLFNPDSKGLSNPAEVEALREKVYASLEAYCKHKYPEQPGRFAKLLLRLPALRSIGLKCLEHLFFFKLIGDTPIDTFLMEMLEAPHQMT
How it was run: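 HepG2 cells transiently transfected with GAL4-UAS reporter units and chimeric RXRa-Gal4 protein, treated 24 h. Reporter mRNA measured by RT-PCR, fluorescent labelling, HpaI digestion and capillary electrophoresis. Induction fitted against DMSO.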

[2] = target: human Retinoid X Receptor beta (RXRb), RXRB (gene 6257) (UniProt P28702); experiment: ATG_RXRb_TRANS: Attagene TRANS-FACTORIAL HepG2 Assay for human Retinoid X Receptor beta (RXRb) (AID 2283013; active = hit-call score of the fitted dose curve at least 0.9, where 1 is the maximum)
Sequence of human Retinoid X Receptor beta (RXRb), RXRB (gene 6257) (P28702 whole entry, looked up, the tested form may be a part): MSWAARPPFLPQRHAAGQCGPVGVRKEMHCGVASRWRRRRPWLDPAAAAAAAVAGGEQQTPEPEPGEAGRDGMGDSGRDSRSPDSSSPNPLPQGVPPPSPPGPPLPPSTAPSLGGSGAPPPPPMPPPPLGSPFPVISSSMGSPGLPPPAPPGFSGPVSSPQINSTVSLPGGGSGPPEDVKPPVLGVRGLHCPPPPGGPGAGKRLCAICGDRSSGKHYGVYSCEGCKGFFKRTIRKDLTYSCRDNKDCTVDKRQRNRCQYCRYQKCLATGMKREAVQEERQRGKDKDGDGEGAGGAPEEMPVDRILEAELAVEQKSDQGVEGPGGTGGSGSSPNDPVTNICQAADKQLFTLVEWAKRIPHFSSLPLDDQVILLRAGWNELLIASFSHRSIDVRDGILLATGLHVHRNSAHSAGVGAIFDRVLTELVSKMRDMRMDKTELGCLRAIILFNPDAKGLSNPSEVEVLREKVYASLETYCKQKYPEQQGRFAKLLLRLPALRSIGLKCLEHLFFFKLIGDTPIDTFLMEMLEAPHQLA
How it was run: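 HepG2 cells were transiently transfected with multiplexed GAL4-UAS reporters and a chimeric RXRb-Gal4 construct, then exposed for 24 h. Reporter mRNA was quantified by RT-PCR, FAM labeling, HpaI digestion and capillary electrophoresis; gain of signal was scored against DMSO.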

[3] = target: human Thyroid Receptor alpha (THRa1), THRA (gene 7067) (UniProt P10827); experiment: ATG_THRa1_TRANS: Attagene TRANS-FACTORIAL HepG2 Assay for human Thyroid Receptor alpha (THRa1) (AID 2283014; active = hit-call score of the fitted dose curve at least 0.9, where 1 is the maximum)
Sequence of human Thyroid Receptor alpha (THRa1), THRA (gene 7067) (P10827 whole entry, looked up, the tested form may be a part): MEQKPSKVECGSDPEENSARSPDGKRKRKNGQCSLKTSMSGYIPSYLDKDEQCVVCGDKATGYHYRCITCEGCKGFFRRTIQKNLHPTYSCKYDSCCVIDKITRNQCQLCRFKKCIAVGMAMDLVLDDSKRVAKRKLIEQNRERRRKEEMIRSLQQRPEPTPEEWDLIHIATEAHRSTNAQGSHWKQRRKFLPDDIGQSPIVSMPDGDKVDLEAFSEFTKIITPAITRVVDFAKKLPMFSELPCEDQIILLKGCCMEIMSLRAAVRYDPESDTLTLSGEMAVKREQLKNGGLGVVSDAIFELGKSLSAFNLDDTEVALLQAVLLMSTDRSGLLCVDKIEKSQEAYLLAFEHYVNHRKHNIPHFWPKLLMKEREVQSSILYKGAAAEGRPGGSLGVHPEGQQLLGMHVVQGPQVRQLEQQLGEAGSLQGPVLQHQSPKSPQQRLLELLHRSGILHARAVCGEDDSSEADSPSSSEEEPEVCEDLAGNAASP
How it was run: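 Transcripts from GAL4-UAS-driven reporters, measured after 24 h compound exposure by RT-PCR plus capillary electrophoresis of 6-FAM-labeled fragments, were fitted for gain of signal relative to DMSO. Cells: transiently transfected HepG2 expressing NR-Gal4 chimeras.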

[4] = read-out: E-selectin (Homo sapiens) (UniProt P16581); experiment: BSK_3C_Eselectin: BioMAP Diversity Plus: 3C Assay for Eselectin Biomarker Activity (AID 2283015); conditions: primary human endothelial cells (HUVEC); actives raise or lower the signal
How it was run: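 E-selectin ELISA readout, fitted bidirectionally relative to DMSO, taken 24 h post-dosing in HUVEC cultures of the 3C system. Overt cytotoxicity tracked with sulforhodamine B staining of parallel wells.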

[5] = read-out: Interleukin-1 alpha (IL1a), IL1A (gene 3552); experiment: BSK_BE3C_IL1a: BioMAP Diversity Plus: BE3C Assay for Interleukin-1 alpha (IL1a) Biomarker Activity (AID 2283016); conditions: primary human bronchial epithelial cells; actives raise or lower the signal
How it was run: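 Human primary bronchial epithelial cells, 24 h chemical exposure; IL-1a quantified by ELISA, fitted bidirectionally against DMSO. Cytotoxicity assessed in parallel by SRB total-protein staining at the time of measurement.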

[6] = read-out: Monocyte Chemoattractant Protein-1 (MCP1), CCL2 (gene 6347); experiment: BSK_3C_MCP1: BioMAP Diversity Plus: 3C Assay for Monocyte Chemoattractant Protein-1 (MCP1) Biomarker Activity (AID 2283017); conditions: primary human endothelial cells (HUVEC); actives raise or lower the signal
How it was run: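 MCP-1 was measured by ELISA 24 h after dosing in primary HUVEC 3C cultures and fitted in both directions relative to DMSO; cytotoxicity was checked by SRB total-protein staining in parallel wells.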

[7] = read-out: Monocyte Chemoattractant Protein-1 (MCP1), CCL2 (gene 6347); experiment: BSK_4H_MCP1: BioMAP Diversity Plus: 4H Assay for Monocyte Chemoattractant Protein-1 (MCP1) Biomarker Activity (AID 2283018); conditions: primary human endothelial cells (HUVEC); actives raise or lower the signal
How it was run: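 Human umbilical vein endothelial cells (4H system) exposed to chemicals for 24 h in 96-well format. MCP-1 measured by ELISA; bidirectional fitting against DMSO, with SRB total-protein staining in parallel cultures for cytotoxicity.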

[8] = read-out: Human Leukocyte Antigen - DR isotype (HLADR), HLA-DRA (gene 3122); experiment: BSK_3C_HLADR: BioMAP Diversity Plus: 3C Assay for Human Leukocyte Antigen - DR isotype (HLADR) Biomarker Activity (AID 2283019); conditions: primary human endothelial cells (HUVEC); actives raise or lower the signal;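 as to outcome: ELISA of cell-surface HLA-DR on HUVEC 24 h after dosing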
How it was run: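 Bidirectional fitting against DMSO was applied to the HLA-DR ELISA signal from human umbilical vein endothelial cells, 24 h post-dose. Cytotoxicity came from parallel SRB total-protein staining; 3C proliferation was counted by SRB at 48 h.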

[9] = read-out: Interleukin-8 (IL8), CXCL8 (gene 3576); experiment: BSK_3C_IL8: BioMAP Diversity Plus: 3C Assay for Interleukin-8 (IL8) Biomarker Activity (AID 2283020); conditions: primary human endothelial cells (HUVEC); actives raise or lower the signal
How it was run: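 Primary human umbilical vein endothelial cells were dosed for 24 h. IL-8 was quantified by ELISA and fitted bidirectionally against DMSO. Cytotoxicity was assessed in parallel cultures by SRB staining at 560 nm.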

[10] = read-out: Monokine induced gamma interferon (MIG), CXCL9 (gene 4283); experiment: BSK_3C_MIG: BioMAP Diversity Plus: 3C Assay for Monokine induced gamma interferon (MIG) Biomarker Activity (AID 2283021); conditions: primary human endothelial cells (HUVEC); actives raise or lower the signal;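 as to AC50: MIG protein level measured by immunoassay in the treated endothelial cultures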
How it was run: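 HUVEC primary endothelial cultures dosed with chemical; MIG quantified by ELISA at 24 h. Data fitted bidirectionally against DMSO control, with parallel SRB total-protein staining for cytotoxicity.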

[11] = BSK_3C_SRB: Viability Assessment in the BioMAP Diversity Plus: 3C Assay (AID 2283023); conditions: primary human endothelial cells (HUVEC);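 also: fitted both ways against DMSO so a hit may be signal rise or drop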
How it was run: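 Cytotoxicity readout in parallel HUVEC 3C cultures: after 24 h compound exposure, cells fixed with 10% TCA, stained with 0.1% SRB and read at 560 nm. Gain or loss relative to DMSO fitted.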

[12] = read-out: Matrix Metallopeptidase 1 (MMP1), MMP1 (gene 4312); experiment: BSK_BE3C_MMP1: BioMAP Diversity Plus: BE3C Assay for Matrix Metallopeptidase 1 (MMP1) Biomarker Activity (AID 2283024); conditions: primary human bronchial epithelial cells; actives raise or lower the signal
How it was run: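 Human primary bronchial epithelial cells (BE3C system) dosed for 24 h; MMP-1 quantified by ELISA. Bidirectional fit against DMSO; cytotoxicity tracked in parallel cultures by SRB total-protein staining.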

[13] = read-out: Pselectin, SELP (gene 6403); experiment: BSK_4H_Pselectin: BioMAP Diversity Plus: 4H Assay for Pselectin Biomarker Activity (AID 2283026); conditions: primary human endothelial cells (HUVEC); actives raise or lower the signal
How it was run: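 Primary human umbilical vein endothelial cells were treated 24 h, and cell-surface P-selectin was then quantified by ELISA. Bidirectional fit versus DMSO; cytotoxicity checked in parallel cultures by SRB total-protein staining.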

[14] = BSK_4H_SRB: Viability Assessment in the BioMAP Diversity Plus: 4H Assay (AID 2283027); conditions: primary human endothelial cells (HUVEC);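 also: cells exposed to compound for 24 h before staining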;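 as to AC50: curves fitted both ways versus DMSO so AC50 may be loss or gain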
How it was run: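 Human umbilical vein endothelial cells, 24 h after chemical dosing; total protein measured by 0.1% sulforhodamine B staining after 10% TCA fixation, read at 560 nm. Bidirectional fitting against DMSO.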

[15] = BSK_BE3C_SRB: Viability Assessment in the BioMAP Diversity Plus: BE3C Assay (AID 2283028); conditions: primary human bronchial epithelial cells;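 as to AC50: fitted both ways so AC50 may mark signal gain or loss versus DMSO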
How it was run: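 Cytotoxicity read-out: SRB (0.1%) staining of TCA-fixed (10%) human lung bronchial epithelial cells, absorbance 560 nm, 24 h post-dosing. Curves fitted both directions relative to DMSO.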

[16] = read-out: Thrombomodulin, THBD (gene 7056); experiment: BSK_3C_Thrombomodulin: BioMAP Diversity Plus: 3C Assay for Thrombomodulin Biomarker Activity (AID 2283029); conditions: primary human endothelial cells (HUVEC); actives raise or lower the signal
How it was run: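 Human umbilical vein endothelial cells were exposed to chemicals for 24 h; cell-surface thrombomodulin quantified by ELISA, with bidirectional fitting against DMSO baseline.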

[17] = target: human Vitamin D Receptor (VDR), VDR (gene 7421) (UniProt P11473); experiment: ATG_VDR_TRANS: Attagene TRANS-FACTORIAL HepG2 Assay for human Vitamin D Receptor (VDR) (AID 2283022; active = hit-call score of the fitted dose curve at least 0.9, where 1 is the maximum)
Sequence of human Vitamin D Receptor (VDR), VDR (gene 7421) (P11473 whole entry, looked up, the tested form may be a part): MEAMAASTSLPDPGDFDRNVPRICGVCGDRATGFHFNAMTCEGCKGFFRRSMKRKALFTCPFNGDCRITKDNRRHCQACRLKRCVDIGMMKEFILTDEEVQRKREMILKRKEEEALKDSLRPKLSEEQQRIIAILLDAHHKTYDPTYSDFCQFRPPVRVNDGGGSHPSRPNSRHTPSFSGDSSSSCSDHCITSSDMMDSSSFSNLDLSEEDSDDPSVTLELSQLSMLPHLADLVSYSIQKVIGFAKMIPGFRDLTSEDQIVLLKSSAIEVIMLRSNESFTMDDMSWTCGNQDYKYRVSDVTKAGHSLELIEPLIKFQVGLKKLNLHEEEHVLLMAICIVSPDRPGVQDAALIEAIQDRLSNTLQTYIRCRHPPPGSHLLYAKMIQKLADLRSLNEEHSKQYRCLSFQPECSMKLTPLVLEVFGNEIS
How it was run: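 Transactivation by an exogenous VDR-Gal4 chimera in transiently transfected HepG2 cells was measured as reporter transcript level 24 hours after chemical treatment. RT-PCR products were analysed by capillary electrophoresis and fitted in the positive direction relative to DMSO.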

[18] = target: human RAR-related Orphan Receptor gamma (RORg), RORC (gene 6097) (UniProt P51449); experiment: ATG_RORg_TRANS: Attagene TRANS-FACTORIAL HepG2 Assay for human RAR-related Orphan Receptor gamma (RORg) (AID 2283011; active = hit-call score of the fitted dose curve at least 0.9, where 1 is the maximum)
Sequence of human RAR-related Orphan Receptor gamma (RORg), RORC (gene 6097) (P51449 whole entry, looked up, the tested form may be a part): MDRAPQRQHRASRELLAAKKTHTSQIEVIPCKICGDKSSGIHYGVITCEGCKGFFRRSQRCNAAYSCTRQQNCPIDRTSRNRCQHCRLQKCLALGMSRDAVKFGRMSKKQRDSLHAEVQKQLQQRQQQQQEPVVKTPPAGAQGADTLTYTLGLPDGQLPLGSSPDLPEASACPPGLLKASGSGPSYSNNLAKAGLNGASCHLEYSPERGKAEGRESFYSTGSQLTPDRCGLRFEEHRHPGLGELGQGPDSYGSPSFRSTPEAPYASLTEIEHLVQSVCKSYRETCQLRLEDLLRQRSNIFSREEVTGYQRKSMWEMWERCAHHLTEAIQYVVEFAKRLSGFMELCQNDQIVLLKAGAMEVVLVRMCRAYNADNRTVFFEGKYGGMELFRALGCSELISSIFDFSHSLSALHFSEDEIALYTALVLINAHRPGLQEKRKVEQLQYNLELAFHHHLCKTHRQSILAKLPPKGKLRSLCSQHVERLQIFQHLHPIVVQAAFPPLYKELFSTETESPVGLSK
How it was run: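 Reporter transcripts from a transfected RORg-GAL4 chimera in HepG2 cells were quantified 24 h after dosing by RT-PCR, 6-FAM labelling, HpaI digestion and capillary electrophoresis; increases over DMSO baseline were fitted.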

[19] = BSK_3C_Vis: BioMAP Diversity Plus: 3C Assay for Morphology Visualization (AID 2283025); conditions: primary human endothelial cells (HUVEC);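 also: fitted both ways so gain or loss versus DMSO counts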;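 as to AC50: light microscopy image of cell morphology used as background control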
How it was run: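 Human umbilical vein endothelial cell morphology was inspected by light microscopy 24 h after chemical dosing; scored bidirectionally relative to DMSO.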

Sequence of E-selectin (Homo sapiens) (P16581 whole entry, looked up): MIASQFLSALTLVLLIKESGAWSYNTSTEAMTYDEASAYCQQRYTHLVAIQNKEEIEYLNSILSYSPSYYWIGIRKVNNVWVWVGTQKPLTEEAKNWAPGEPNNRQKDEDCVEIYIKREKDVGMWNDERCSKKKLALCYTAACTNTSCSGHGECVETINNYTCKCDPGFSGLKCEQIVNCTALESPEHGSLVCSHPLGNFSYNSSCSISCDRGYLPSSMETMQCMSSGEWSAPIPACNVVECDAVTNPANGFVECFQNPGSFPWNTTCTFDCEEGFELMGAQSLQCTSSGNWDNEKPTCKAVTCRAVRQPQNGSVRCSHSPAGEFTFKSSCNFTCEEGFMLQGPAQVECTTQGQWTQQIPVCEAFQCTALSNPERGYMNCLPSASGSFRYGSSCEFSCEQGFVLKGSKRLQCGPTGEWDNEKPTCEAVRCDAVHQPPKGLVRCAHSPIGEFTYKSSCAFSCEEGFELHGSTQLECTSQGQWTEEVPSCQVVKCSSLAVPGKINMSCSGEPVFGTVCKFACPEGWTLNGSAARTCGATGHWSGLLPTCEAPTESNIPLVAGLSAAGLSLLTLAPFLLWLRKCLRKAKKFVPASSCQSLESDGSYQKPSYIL

CCOC(=O)C(O)(c1ccc(Cl)cc1)c1ccc(Cl)cc1
outcome [1]: inactive
outcome [2]: inactive
outcome [3]: inactive
AC50 [4]: 32 µM (active)
outcome [5]: inactive
AC50 [6]: 31 µM (active)
AC50 [7]: 25.3 µM (active)
AC50 [8]: 31.3 µM (active)
AC50 [9]: 31.1 µM (active)
AC50 [10]: 39.4 µM (active)
AC50 [11]: 34.5 µM (active)
AC50 [12]: 8.5 µM (active)
AC50 [13]: 32.2 µM (active)
AC50 [14]: 32.2 µM (active)
outcome [15]: inactive
outcome [16]: inactive

Cc1ccccc1[N+](=O)[O-]
outcome [4]: inactive
outcome [5]: inactive
outcome [6]: inactive
outcome [7]: inactive
outcome [8]: inactive
outcome [9]: inactive
outcome [10]: inactive
outcome [17]: inactive
outcome [11]: inactive
outcome [12]: inactive
outcome [14]: inactive
outcome [16]: inactive

O=NN(c1ccccc1)c1ccccc1
outcome [18]: inactive
AC50 [2]: 52.2 µM (active)
outcome [4]: inactive
outcome [5]: inactive
outcome [6]: inactive
outcome [7]: inactive
outcome [8]: inactive
outcome [9]: inactive
outcome [10]: inactive
outcome [11]: inactive
outcome [12]: inactive
outcome [13]: inactive
outcome [14]: inactive
outcome [15]: inactive
outcome [16]: inactive

CCCCCCCCCC[N+](C)(C)CCCCCCCCCC
outcome [18]: inactive
outcome [3]: inactive
AC50 [4]: 4.77 µM (active)
AC50 [5]: 7.76 µM (active)
AC50 [6]: 3.59 µM (active)
AC50 [7]: 3.16 µM (active)
AC50 [8]: 2.22 µM (active)
AC50 [9]: 4.54 µM (active)
AC50 [10]: 5.66 µM (active)
AC50 [11]: 2 µM (active)
AC50 [12]: 4.95 µM (active)
AC50 [14]: 2.01 µM (active)
AC50 [15]: 5.15 µM (active)
outcome [16]: inactive

CCC(C)c1cc([N+](=O)[O-])cc([N+](=O)[O-])c1O (configuration not stated)
outcome [1]: inactive
outcome [2]: inactive
outcome [3]: inactive
AC50 [4]: 8.02 µM (active)
outcome [5]: inactive
AC50 [6]: 9.99 µM (active)
AC50 [7]: 5.15 µM (active)
AC50 [8]: 14 µM (active)
AC50 [9]: 7.38 µM (active)
outcome [10]: inactive
AC50 [11]: 10 µM (active)
outcome [12]: inactive
AC50 [19]: 9.8 µM (active)
AC50 [13]: 10.6 µM (active)
AC50 [14]: 12.6 µM (active)
outcome [16]: inactive

Nn1cnnc1
outcome [3]: inactive
outcome [4]: inactive
outcome [5]: inactive
outcome [6]: inactive
outcome [7]: inactive
outcome [8]: inactive
outcome [9]: inactive
outcome [10]: inactive
outcome [11]: inactive
outcome [12]: inactive
outcome [19]: inactive
outcome [14]: inactive
outcome [15]: inactive
outcome [16]: inactive

— PubChem BioAssay (EPA / NIEHS)
